Source: PubChem BioAssay (NCI)
Compounds without any hit were thinned out: in the full panel of roughly 79,000, 15% have a hit. A number with no mark means an inactive call. Calls of active or inactive are those of the source. Rule as the data show it: active = growth inhibition above about 70%; inactive = the rest.

Key:
[1] = NCI Yeast Anticancer Drug Screen. Data for the rad52 strain (AID 147);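 also: 0% = growth of vehicle-treated control cultures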; conditions: S. cerevisiae rad52 mutant growth inhibition, active compounds read high
In short: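 Genetically altered yeast (DNA damage repair defect) treated with compound; inhibition calculated relative to vehicle.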

[2] = NCI Yeast Anticancer Drug Screen. Data for the wt1 strain (AID 149);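 also: 0% = growth of vehicle-treated wt1 cultures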; conditions: S. cerevisiae wt1 strain (SPY 50644) growth inhibition, active compounds read high
In short: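 Growth inhibition read against vehicle controls after compound exposure of the wt1 yeast strain.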

[3] = NCI Yeast Anticancer Drug Screen. Data for the rad50EPP+ strain (AID 151);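 also: 0% = growth of vehicle-treated control cultures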; conditions: S. cerevisiae rad50 mutant strain, active compounds read high
In short: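 Strain rad50EPP+; compound exposure; % growth inhibition vs vehicle.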

[4] = NCI Yeast Anticancer Drug Screen. Data for the mgt1 strain (AID 153); conditions: S. cerevisiae mgt1 mutant growth inhibition, active compounds read high
In short: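 Read-out: yeast growth inhibition vs vehicle control. Strain mgt1, drawn from a panel altered in DNA damage repair or cell cycle control.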

[5] = NCI Yeast Anticancer Drug Screen. Data for the rad50 strain (AID 155);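 also: 0% = growth of vehicle-only cultures of the same strain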; conditions: S. cerevisiae rad50 strain growth inhibition, active compounds read high
In short: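 Readout: growth inhibition relative to vehicle-treated cultures. Compound exposure was carried out in a genetically defined yeast strain deficient in DNA damage repair.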

[6] = NCI Yeast Anticancer Drug Screen. Data for the mec2-1 strain (AID 157); conditions: S. cerevisiae mec2-1 strain, active compounds read high
In short: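 Cells of the genetically defined mec2-1 yeast strain are incubated with test compound. Inhibition of growth is calculated against vehicle-treated controls.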

[7] = NCI Yeast Anticancer Drug Screen. Data for the rad14 strain (AID 159);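 also: 0% = growth of vehicle-treated control cultures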; conditions: S. cerevisiae rad14 strain growth inhibition, active compounds read high
In short: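 Growth inhibition vs vehicle controls; genetically altered yeast strain (DNA damage repair defect) treated with test compounds.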

[8] = NCI Yeast Anticancer Drug Screen. Data for the sgs1 mgt1 strain (AID 161);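 also: 0% = growth of cultures given vehicle only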; conditions: S. cerevisiae sgs1 mgt1 strain, active compounds read high
In short: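 Mutant yeast exposed to compound; growth scored against vehicle-only wells.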

[9] = NCI Yeast Anticancer Drug Screen. Data for the CLN2oe strain (AID 163);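 also: 0% = growth of vehicle-only control cultures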; conditions: S. cerevisiae CLN2oe strain, active compounds read high
In short: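 Strain altered in cell-cycle control, incubated with compound; growth compared to solvent-treated controls.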

[10] = NCI Yeast Anticancer Drug Screen. Data for the cln2 rad14 strain (AID 165);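 also: 0% = growth equal to vehicle treated cultures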; conditions: S. cerevisiae cln2 rad14 strain, active compounds read high
In short: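 The screen exposed genetically defined yeast (cln2 rad14) to test compounds and scored growth inhibition relative to vehicle-treated controls.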

[11] = NCI Yeast Anticancer Drug Screen. Data for the bub3 strain (AID 167); conditions: S. cerevisiae bub3 mutant strain, active compounds read high
In short: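 Readout: yeast growth inhibition, expressed relative to vehicle-only wells. The test organism is a mutant strain from a panel with lesions in DNA repair or checkpoint genes.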

[12] = NCI Yeast Anticancer Drug Screen. Data for the wt2 strain (AID 169);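 also: 0% = growth of vehicle-treated yeast cultures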; conditions: S. cerevisiae wt2 strain growth inhibition, active compounds read high
In short: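 Steps: yeast strain treated with compound; growth recorded; inhibition calculated relative to cultures given vehicle alone.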

[13] = NCI Yeast Anticancer Drug Screen. Data for the mlh1 strain (AID 171);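 also: 0% = growth of vehicle-treated control cultures of the same strain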; conditions: S. cerevisiae mlh1 strain growth inhibition, active compounds read high
In short: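 Yeast screen: mutant strain plus compound, growth scored against vehicle control wells.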

[14] = NCI Yeast Anticancer Drug Screen. Data for the sgs1 strain (AID 173);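 also: 0% = growth of vehicle-only control cultures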; conditions: S. cerevisiae sgs1 mutant, active compounds read high
In short: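 Inhibition of yeast growth served as the measure. The mutant strain was treated with each compound, and growth was normalised to cultures receiving vehicle alone.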

[15] = NCI Yeast Anticancer Drug Screen. Data for the mlh1 rad18 strain (AID 175); conditions: S. cerevisiae mlh1 rad18 strain growth inhibition, active compounds read high
In short: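 Compound-treated yeast growth, normalised to vehicle controls. Strain bears defined DNA repair mutations.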

[16] = NCI Yeast Anticancer Drug Screen. Data for the rad18 strain (AID 177); conditions: S. cerevisiae rad18 mutant growth inhibition, active compounds read high
In short: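 Inhibition values reflect reduced yeast growth compared with vehicle-treated controls, using a strain engineered with a DNA damage repair defect.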

[17] = at 5.0 µM (retest, dose inferred, filed as 0.5)
[18] = at 50.0 µM (retest, dose inferred, filed as 5.0)

## CCS(=O)(=O)[O][Sn]([CH2]C)([CH2]C)[O]S(=O)(=O)CC
[1]; at 1.2 µM
  growth inhibition: -49%
[1]; at 3.7 µM
  growth inhibition: -43%
[1]; at 11.0 µM
  growth inhibition: -29%
[1]; at 33.0 µM
  growth inhibition: -15%
[1]; at 100.0 µM
  growth inhibition: 50%
[2]; at 1.2 µM
  growth inhibition: -47%
[2]; at 3.7 µM
  growth inhibition: -43%
[2]; at 11.0 µM
  growth inhibition: -39%
[2]; at 33.0 µM
  growth inhibition: -25%
[2]; at 100.0 µM
  growth inhibition: 61%
[3]; at 1.2 µM
  growth inhibition: -47%
[3]; at 3.7 µM
  growth inhibition: -43%
[3]; at 11.0 µM
  growth inhibition: -51%
[3]; at 33.0 µM
  growth inhibition: -33%
[3]; at 100.0 µM
  growth inhibition: -35%
[4]; at 1.2 µM
  growth inhibition: -3%
[4]; at 3.7 µM
  growth inhibition: -1%
[4]; at 11.0 µM
  growth inhibition: 1%
[4]; at 33.0 µM
  growth inhibition: 18%
[4]; at 100.0 µM
  growth inhibition: 61%
[5]; at 1.2 µM
  growth inhibition: -4%
[5]; at 3.7 µM
  growth inhibition: -19%
[5]; [17]
  growth inhibition: 21%
[5]; at 11.0 µM
  growth inhibition: 2%
[5]; at 33.0 µM
  growth inhibition: -14%
[5]; [18]
  growth inhibition: 68%
[5]; at 50.0 µM
  growth inhibition: 48.5%
[5]; at 100.0 µM
  growth inhibition: 56%
[6]; at 1.2 µM
  growth inhibition: -5%
[6]; at 3.7 µM
  growth inhibition: 3%
[6]; [17]
  growth inhibition: 6%
[6]; at 11.0 µM
  growth inhibition: 3%
[6]; at 33.0 µM
  growth inhibition: 23%
[6]; [18]
  growth inhibition: 85% (active)
[6]; at 50.0 µM
  growth inhibition: 77% (active)
[6]; at 100.0 µM
  growth inhibition: 69%
[7]; at 1.2 µM
  growth inhibition: -2%
[7]; at 3.7 µM
  growth inhibition: 4%
[7]; at 11.0 µM
  growth inhibition: 4%
[7]; at 33.0 µM
  growth inhibition: 10%
[7]; at 100.0 µM
  growth inhibition: 34%
[8]; [17]
  growth inhibition: 15%
[8]; [18]
  growth inhibition: 69%
[8]; at 50.0 µM
  growth inhibition: 42.2%
[9]; at 1.2 µM
  growth inhibition: -18%
[9]; at 3.7 µM
  growth inhibition: -45%
[9]; at 11.0 µM
  growth inhibition: -33%
[9]; at 33.0 µM
  growth inhibition: -35%
[9]; at 100.0 µM
  growth inhibition: 54%
[10]; [17]
  growth inhibition: 2%
[10]; [18]
  growth inhibition: 32%
[10]; at 50.0 µM
  growth inhibition: 67%
[11]; at 1.2 µM
  growth inhibition: -5%
[11]; at 3.7 µM
  growth inhibition: -9%
[11]; [17]
  growth inhibition: 1%
[11]; at 11.0 µM
  growth inhibition: -8%
[11]; at 33.0 µM
  growth inhibition: -1%
[11]; [18]
  growth inhibition: 72% (active)
[11]; at 50.0 µM
  growth inhibition: 55.7%
[11]; at 100.0 µM
  growth inhibition: 55%
[12]; at 1.2 µM
  growth inhibition: -32%
[12]; at 3.7 µM
  growth inhibition: -21%
[12]; at 11.0 µM
  growth inhibition: -26%
[12]; at 33.0 µM
  growth inhibition: -4%
[12]; at 100.0 µM
  growth inhibition: 77% (active)
[13]; at 1.2 µM
  growth inhibition: 1%
[13]; at 3.7 µM
  growth inhibition: 5%
[13]; at 11.0 µM
  growth inhibition: 16%
[13]; at 33.0 µM
  growth inhibition: 28%
[13]; at 100.0 µM
  growth inhibition: 52%
[14]; at 1.2 µM
  growth inhibition: -4%
[14]; at 3.7 µM
  growth inhibition: -9%
[14]; at 11.0 µM
  growth inhibition: -3%
[14]; at 33.0 µM
  growth inhibition: 7%
[14]; at 100.0 µM
  growth inhibition: 51%
[15]; [17]
  growth inhibition: 44%
[15]; [18]
  growth inhibition: 87% (active)
[15]; at 50.0 µM
  growth inhibition: 59.6%
[16]; at 1.2 µM
  growth inhibition: -29%
[16]; at 3.7 µM
  growth inhibition: -25%
[16]; at 11.0 µM
  growth inhibition: -17%
[16]; at 33.0 µM
  growth inhibition: -16%
[16]; at 100.0 µM
  growth inhibition: 52%

## C[C@@]12CCC(=O)C=C1CC[C@H]1C2=CC[C@]2(C)C1CC[C@@]2(C)O (stereo partly specified)
[1]; at 1.2 µM
  growth inhibition: -12%
[1]; at 3.7 µM
  growth inhibition: -3%
[1]; at 11.0 µM
  growth inhibition: -4%
[1]; at 33.0 µM
  growth inhibition: 69%
[1]; at 100.0 µM
  growth inhibition: 91% (active)
[2]; at 1.2 µM
  growth inhibition: -13%
[2]; at 3.7 µM
  growth inhibition: -26%
[2]; at 11.0 µM
  growth inhibition: -23%
[2]; at 33.0 µM
  growth inhibition: 54%
[2]; at 100.0 µM
  growth inhibition: 91% (active)
[3]; at 1.2 µM
  growth inhibition: -1%
[3]; at 3.7 µM
  growth inhibition: -6%
[3]; at 11.0 µM
  growth inhibition: -8%
[3]; at 33.0 µM
  growth inhibition: -12%
[3]; at 100.0 µM
  growth inhibition: 1%
[4]; at 1.2 µM
  growth inhibition: 12%
[4]; at 3.7 µM
  growth inhibition: 19%
[4]; at 11.0 µM
  growth inhibition: 38%
[4]; at 33.0 µM
  growth inhibition: 86% (active)
[4]; at 100.0 µM
  growth inhibition: 96% (active)
[5]; at 1.2 µM
  growth inhibition: 1%
[5]; at 3.7 µM
  growth inhibition: 7%
[5]; [17]
  growth inhibition: 27%
[5]; at 11.0 µM
  growth inhibition: 5%
[5]; at 33.0 µM
  growth inhibition: 63%
[5]; [18]
  growth inhibition: 60%
[5]; at 50.0 µM
  growth inhibition: 74.2% (active)
[5]; at 100.0 µM
  growth inhibition: 85% (active)
[6]; at 1.2 µM
  growth inhibition: 8%
[6]; at 3.7 µM
  growth inhibition: 10%
[6]; [17]
  growth inhibition: 44%
[6]; at 11.0 µM
  growth inhibition: 15%
[6]; at 33.0 µM
  growth inhibition: 85% (active)
[6]; [18]
  growth inhibition: 82% (active)
[6]; at 50.0 µM
  growth inhibition: 66.5%
[6]; at 100.0 µM
  growth inhibition: 96% (active)
[7]; at 1.2 µM
  growth inhibition: -22%
[7]; at 3.7 µM
  growth inhibition: -25%
[7]; at 11.0 µM
  growth inhibition: -10%
[7]; at 33.0 µM
  growth inhibition: 70% (active)
[7]; at 100.0 µM
  growth inhibition: 92% (active)
[8]; [17]
  growth inhibition: -27%
[8]; [18]
  growth inhibition: 78% (active)
[8]; at 50.0 µM
  growth inhibition: 77.5% (active)
[9]; at 1.2 µM
  growth inhibition: 32%
[9]; at 3.7 µM
  growth inhibition: -2%
[9]; at 11.0 µM
  growth inhibition: 0%
[9]; at 33.0 µM
  growth inhibition: 75% (active)
[9]; at 100.0 µM
  growth inhibition: 93% (active)
[10]; [17]
  growth inhibition: 46%
[10]; [18]
  growth inhibition: 30%
[10]; at 50.0 µM
  growth inhibition: 56.9%
[11]; at 1.2 µM
  growth inhibition: -1%
[11]; at 3.7 µM
  growth inhibition: 19%
[11]; [17]
  growth inhibition: -28%
[11]; at 11.0 µM
  growth inhibition: 28%
[11]; at 33.0 µM
  growth inhibition: 80% (active)
[11]; [18]
  growth inhibition: 54%
[11]; at 50.0 µM
  growth inhibition: 75.5% (active)
[11]; at 100.0 µM
  growth inhibition: 96% (active)
[12]; at 1.2 µM
  growth inhibition: -26%
[12]; at 3.7 µM
  growth inhibition: -19%
[12]; at 11.0 µM
  growth inhibition: -18%
[12]; at 33.0 µM
  growth inhibition: 64%
[12]; at 100.0 µM
  growth inhibition: 92% (active)
[13]; at 1.2 µM
  growth inhibition: -27%
[13]; at 3.7 µM
  growth inhibition: -11%
[13]; at 11.0 µM
  growth inhibition: 4%
[13]; at 33.0 µM
  growth inhibition: 63%
[13]; at 100.0 µM
  growth inhibition: 90% (active)
[14]; at 1.2 µM
  growth inhibition: 1%
[14]; at 3.7 µM
  growth inhibition: -6%
[14]; at 11.0 µM
  growth inhibition: 14%
[14]; at 33.0 µM
  growth inhibition: 72% (active)
[14]; at 100.0 µM
  growth inhibition: 91% (active)
[15]; [17]
  growth inhibition: 25%
[15]; [18]
  growth inhibition: 58%
[15]; at 50.0 µM
  growth inhibition: 50.5%
[16]; at 1.2 µM
  growth inhibition: -2%
[16]; at 3.7 µM
  growth inhibition: 0%
[16]; at 11.0 µM
  growth inhibition: 10%
[16]; at 33.0 µM
  growth inhibition: 76% (active)
[16]; at 100.0 µM
  growth inhibition: 92% (active)
